The values that follow come from PubChem BioAssay (EPA / NIEHS).

Test [1] can be described thus: ATG_GRE_CIS: Attagene CIS-FACTORIAL HepG2 Assay for human Glucocorticoid Response Elements (GRE) (AID 2282947). The settings on record: HepG2 GRE cis-reporter, Attagene multiplex mRNA; actives raise or lower the signal. In outline: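 Transiently transfected HepG2 cells carrying GRE cis-reporter units (endogenous TF activity) dosed 24 h; reporter mRNA quantified by RT-PCR, 6-FAM labelling, HpaI digestion and capillary electrophoresis. Bidirectional fit versus DMSO baseline.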

A short description of test [2]: ATG_ISRE_CIS: Attagene CIS-FACTORIAL HepG2 Assay for human Interferon Regulatory Factor 1 (IRF1) binding to an Interferon-Stimulated Response Element (ISRE) (AID 2282948). The note with it: HepG2 ISRE cis-reporter (Attagene), mRNA transcription readout; actives raise or lower the signal. In outline:
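Transiently transfected HepG2 cells carrying cis-element reporter units, dosed 24 hours. Reporter mRNA quantified by RT-PCR, fluorescent primer extension, HpaI digestion and capillary electrophoresis. Bidirectional fitting relative to DMSO.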

A short description of test [3]: ATG_M_32_CIS: Attagene CIS-FACTORIAL HepG2 Assay for M32 Transcription Factor (Internal Marker) (AID 2282949).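 Also: background control marker of the multiplexed CIS panel rather than a real target.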 The note with it: HepG2 Attagene cis-factorial M32 reporter, mRNA; actives raise or lower the signal. In outline: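 HepG2 cells transiently transfected with multiplexed cis-regulated reporter units, dosed 24 h. Reporter mRNA quantified by RT-PCR, 6-FAM labelling, HpaI digestion and capillary electrophoresis; bidirectional fit vs DMSO.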

Test [4] can be described thus: ATG_M_06_CIS: Attagene CIS-FACTORIAL HepG2 Assay for M06 Transcription Factor (Internal Marker) (AID 2282950). The settings on record: HepG2 Attagene CIS-FACTORIAL M06 internal marker reporter; actives raise or lower the signal. In outline: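 One of many multiplexed endpoints: HepG2 reporter mRNA after 24 h dosing, detected by RT-PCR and capillary electrophoresis fluorescence; gain or loss of signal analysed against DMSO.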

For test [5], the target named is Hypoxia-inducible factor 1-alpha (Homo sapiens) (UniProt Q16665). Briefly: ATG_HIF1a_CIS: Attagene CIS-FACTORIAL HepG2 Assay for human Hypoxia Inducible Factor 1 (HIF1A) (AID 2282951). The settings on record: HepG2 Attagene cis-factorial HIF1a reporter transcription; actives raise or lower the signal. In outline: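 Measures endogenous transcription-factor activity through cis-regulated reporter mRNA in HepG2. Cells dosed 24 h; transcripts quantified by RT-PCR with 6-FAM-labelled products separated by capillary electrophoresis; DMSO serves as negative control.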

The target in test [6] is Hepatocyte nuclear factor 6 (Homo sapiens) (UniProt Q9UBC0). Put plainly: ATG_HNF6_CIS: Attagene CIS-FACTORIAL HepG2 Assay for human Hepatocyte Nuclear Factor 6 (HNF6) (AID 2282952). The note with it: HepG2 Attagene cis-factorial HNF6 reporter transcription; actives raise or lower the signal. In outline: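 HepG2, transient MRTU transfection (cis promoters); 24 h chemical exposure; total RNA → oligo(dT) RT → PCR → 6-FAM labelling → HpaI cut → CE; bidirectional fit vs DMSO.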

For test [7], the target named is Heat shock factor protein 1 (Homo sapiens) (UniProt Q00613). Put plainly: ATG_HSE_CIS: Attagene CIS-FACTORIAL HepG2 Assay for human Heat Shock Transcription Factor 1 (HSE) (AID 2282953). The settings on record: HepG2 HSE cis-reporter, Attagene RNA transcription; actives raise or lower the signal. In outline: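 Using HepG2 with transfected cis-driven reporter constructs, compound effects on endogenous factor activity are scored as reporter mRNA change at 24 h. Detection: RT-PCR, HpaI digestion, capillary electrophoresis; bidirectional fitting to DMSO.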

Test [8] in a line: ATG_MRE_CIS: Attagene CIS-FACTORIAL HepG2 Assay for human Metal Responsive Element (MRE) (AID 2282954). The note with it: HepG2 MRE cis-reporter transcription, Attagene multiplex; actives raise or lower the signal. In outline:
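HepG2 cells transiently transfected with cis-element-driven reporter units; mRNA measured 24 h after dosing. Reporter transcripts quantified by RT-PCR, FAM labelling, HpaI digestion and capillary electrophoresis; bidirectional fit versus DMSO.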

In test [9] the target is Paired box protein Pax-6 (Homo sapiens) (UniProt P26367). Put plainly: ATG_Pax6_CIS: Attagene CIS-FACTORIAL HepG2 Assay for human Paired Box 6 (PAX6) (AID 2282956). The note with it: HepG2 CIS-FACTORIAL PAX6 reporter transcription, RNA readout; actives raise or lower the signal. In outline:
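HepG2 cells transiently transfected with cis-promoter-driven multiplexed reporter units sensing endogenous transcription factor activity; 24 h chemical exposure. Reporter mRNA quantified by RT-PCR, 6-FAM labelling, HpaI digestion and capillary electrophoresis; bidirectional fit versus DMSO baseline.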

A short description of test [10]: ATG_PXRE_CIS: Attagene CIS-FACTORIAL HepG2 Assay for human Pregnane X Receptor Element (PXRE) (AID 2282957). The note with it: HepG2 Attagene CIS-FACTORIAL PXRE reporter, mRNA; actives raise or lower the signal. In outline:
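Transfect HepG2 with MRTUs (cis promoter elements); dose chemical, incubate 24 h; isolate RNA, RT with oligo(dT), PCR, 6-FAM label, HpaI cut, CE. Gain/loss fit vs DMSO.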

A short description of test [11]: ATG_PPRE_CIS: Attagene CIS-FACTORIAL HepG2 Assay for human Peroxisome Proliferator-activated Response Element (PPRE) (AID 2282958). The settings on record: HepG2 PPRE cis-element reporter, Attagene transcription factor profiling; actives raise or lower the signal. In outline: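 Cells are first transfected transiently with the multiplexed reporter library, then dosed for 24 h. Total RNA is reverse-transcribed, amplified, fluorescently end-labeled and HpaI-cut before capillary electrophoresis; activity is fitted bidirectionally against DMSO controls.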

Test [12] can be described thus: ATG_RORE_CIS: Attagene CIS-FACTORIAL HepG2 Assay for human RAR-related Orphan Receptor Element (RORE) (AID 2282959). The note with it: HepG2 Attagene cis-factorial RORE reporter, mRNA; actives raise or lower the signal. In outline:
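Cells were HepG2 carrying transfected cis-regulated reporter constructs, dosed for 24 hours. Total RNA was reverse-transcribed and reporter cDNA amplified, fluorescently labeled and sized by capillary electrophoresis. Activity was fitted bidirectionally relative to DMSO.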

Test [13] can be described thus: ATG_Sox_CIS: Attagene CIS-FACTORIAL HepG2 Assay for human SRY-box transcription factor (SOX) (AID 2282960). The settings on record: HepG2 Attagene cis-factorial SOX reporter, mRNA; actives raise or lower the signal. In outline: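 Transient MRTU transfection of HepG2; 24 h compound incubation; TriZol RNA, oligo(dT) RT, PCR, 6-FAM primer extension, HpaI cut, CE. Bidirectional fit, DMSO = baseline.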

Test [14] has as its target Transcription factor Sp1 (Homo sapiens) (UniProt P08047). Put plainly: ATG_Sp1_CIS: Attagene CIS-FACTORIAL HepG2 Assay for human Specificity Protein 1 (Sp1) (AID 2282961). The settings on record: HepG2 Sp1 cis-reporter transcription, actives raise or lower the signal. In outline:
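Endogenous Sp1 activity was gauged in human liver HepG2 cells bearing transfected reporter units under a cis-regulating promoter. After 24 h dosing, reporter mRNA was quantified by RT-PCR with capillary electrophoresis, and activity fitted bidirectionally versus DMSO.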

For test [15], the target named is Signal transducer and activator of transcription 3 (Homo sapiens) (UniProt P40763). Put plainly: ATG_STAT3_CIS: Attagene CIS-FACTORIAL HepG2 Assay for human Signal Transducer and Activator of Transcription 3 (STAT3) (AID 2282963). The note with it: HepG2, Attagene cis-factorial STAT3 reporter transcription; actives raise or lower the signal. In outline:
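HepG2 cells transiently transfected with multiple cis-element-driven reporter units report endogenous transcription factor activity. After 24 h compound exposure, reporter mRNA is measured by RT-PCR, 6-FAM labelling, HpaI digestion and capillary electrophoresis. Fitted bidirectionally versus DMSO.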

A short description of test [16]: ATG_TA_CIS: Attagene CIS-FACTORIAL HepG2 Assay for human TA Basal Promoter (AID 2282964). The note with it: HepG2 Attagene CIS-factorial TA basal promoter reporter; actives raise or lower the signal. In outline: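 Transient MRTU transfection of HepG2 preceded 24 h compound exposure. Reporter mRNA levels were then read by RT-PCR with capillary electrophoresis, and this background-control endpoint was fitted bidirectionally to DMSO.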

Test [17] in a line: ATG_TCF_b_cat_CIS: Attagene CIS-FACTORIAL HepG2 Assay for human T-Cell-Factor with beta-catenin (TCF/b-cat) (AID 2282965). The settings on record: HepG2 TCF/beta-catenin cis-reporter transcription, actives raise or lower the signal. In outline:
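HepG2 cells transiently transfected with cis-promoter-driven multiplexed reporter units; reporter mRNA measured 24 h after dosing by RT-PCR, FAM labelling, HpaI digestion and capillary electrophoresis. Bidirectional fitting relative to DMSO baseline.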

The nature of test [18]: ATG_TAL_CIS: Attagene CIS-FACTORIAL HepG2 Assay for human TAL Basal Promoter (AID 2282966).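 Also: background control endpoint measuring basal TAL promoter reporter mRNA not a specific factor.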 The settings on record: HepG2 Attagene cis-factorial TAL promoter reporter; actives raise or lower the signal. In outline: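 Fluorescence of labelled reporter cDNA fragments, resolved by capillary electrophoresis, gave the readout. Human HepG2 liver cells carried transiently transfected cis-element reporter units and were treated for 24 hours; activity was fitted bidirectionally against DMSO.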

The nature of test [19]: ATG_PBREM_CIS: Attagene CIS-FACTORIAL HepG2 Assay for human Phenobarbital-responsive Enhancer Module (PBREM) (AID 2282955). The settings on record: HepG2 PBREM cis-reporter, Attagene multiplexed transcription; actives raise or lower the signal. In outline: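 Fluorescence of labelled reporter cDNA fragments, resolved by capillary electrophoresis, gives mRNA induction in transfected HepG2 cells treated for 24 h; DMSO serves as negative control and baseline.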

A short description of test [20]: ATG_SREBP_CIS: Attagene CIS-FACTORIAL HepG2 Assay for human Sterol Regulatory Element Binding (SREBP) (AID 2282962). The note with it: HepG2 Attagene cis-factorial SREBP reporter, mRNA; actives raise or lower the signal. In outline:
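HepG2 cells transiently transfected with multiplexed cis-promoter reporter units sensing endogenous transcription factors; reporter mRNA measured 24 h after dosing by RT-PCR, 6-FAM labeling, HpaI digestion and capillary electrophoresis. Bidirectional fit versus DMSO.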

Calls of active or inactive are those of the source. The calls were made as follows: active = hit-call score of the fitted dose curve at least 0.9, where 1 is the maximum; inactive = score below 0.9.

Sequence of Heat shock factor protein 1 (Homo sapiens) (Q00613 whole entry, looked up): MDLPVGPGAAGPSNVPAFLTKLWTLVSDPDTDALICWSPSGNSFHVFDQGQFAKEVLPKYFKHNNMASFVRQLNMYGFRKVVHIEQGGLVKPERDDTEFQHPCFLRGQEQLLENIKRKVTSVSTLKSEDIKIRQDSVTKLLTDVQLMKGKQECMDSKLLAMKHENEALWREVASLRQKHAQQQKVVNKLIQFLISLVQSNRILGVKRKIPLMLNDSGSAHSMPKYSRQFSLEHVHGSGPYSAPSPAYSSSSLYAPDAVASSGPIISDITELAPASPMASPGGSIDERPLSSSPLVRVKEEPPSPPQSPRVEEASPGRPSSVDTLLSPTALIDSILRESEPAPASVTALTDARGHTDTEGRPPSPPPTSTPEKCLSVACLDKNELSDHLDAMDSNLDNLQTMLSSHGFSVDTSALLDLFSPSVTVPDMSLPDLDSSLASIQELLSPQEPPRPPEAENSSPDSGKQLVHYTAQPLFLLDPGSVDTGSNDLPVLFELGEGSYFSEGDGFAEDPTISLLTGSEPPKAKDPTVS
Sequence of Hepatocyte nuclear factor 6 (Homo sapiens) (Q9UBC0 whole entry, looked up): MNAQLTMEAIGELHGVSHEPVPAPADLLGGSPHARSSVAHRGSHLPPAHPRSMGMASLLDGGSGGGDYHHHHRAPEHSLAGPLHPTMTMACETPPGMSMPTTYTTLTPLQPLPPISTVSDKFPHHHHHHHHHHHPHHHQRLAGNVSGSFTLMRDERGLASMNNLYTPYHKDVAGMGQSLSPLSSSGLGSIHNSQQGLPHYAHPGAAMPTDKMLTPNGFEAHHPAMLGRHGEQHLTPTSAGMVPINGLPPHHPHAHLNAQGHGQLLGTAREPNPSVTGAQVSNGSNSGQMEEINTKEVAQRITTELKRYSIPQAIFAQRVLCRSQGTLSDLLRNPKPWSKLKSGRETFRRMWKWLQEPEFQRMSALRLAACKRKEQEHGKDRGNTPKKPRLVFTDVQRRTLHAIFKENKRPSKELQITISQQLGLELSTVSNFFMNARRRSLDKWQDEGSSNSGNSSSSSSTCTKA
Sequence of Paired box protein Pax-6 (Homo sapiens) (P26367 whole entry, looked up): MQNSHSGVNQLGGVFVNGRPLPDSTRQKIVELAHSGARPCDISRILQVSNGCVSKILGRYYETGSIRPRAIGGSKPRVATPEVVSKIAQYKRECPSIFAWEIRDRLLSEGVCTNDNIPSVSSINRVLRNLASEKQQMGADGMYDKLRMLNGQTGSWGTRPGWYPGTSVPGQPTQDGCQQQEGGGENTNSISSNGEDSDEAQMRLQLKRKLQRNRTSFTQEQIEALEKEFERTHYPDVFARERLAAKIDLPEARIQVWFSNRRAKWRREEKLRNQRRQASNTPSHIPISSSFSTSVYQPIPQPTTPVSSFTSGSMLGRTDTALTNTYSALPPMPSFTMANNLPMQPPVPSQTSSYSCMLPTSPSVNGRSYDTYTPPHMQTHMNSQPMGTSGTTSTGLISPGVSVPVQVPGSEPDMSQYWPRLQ
Sequence of Signal transducer and activator of transcription 3 (Homo sapiens) (P40763 whole entry, looked up): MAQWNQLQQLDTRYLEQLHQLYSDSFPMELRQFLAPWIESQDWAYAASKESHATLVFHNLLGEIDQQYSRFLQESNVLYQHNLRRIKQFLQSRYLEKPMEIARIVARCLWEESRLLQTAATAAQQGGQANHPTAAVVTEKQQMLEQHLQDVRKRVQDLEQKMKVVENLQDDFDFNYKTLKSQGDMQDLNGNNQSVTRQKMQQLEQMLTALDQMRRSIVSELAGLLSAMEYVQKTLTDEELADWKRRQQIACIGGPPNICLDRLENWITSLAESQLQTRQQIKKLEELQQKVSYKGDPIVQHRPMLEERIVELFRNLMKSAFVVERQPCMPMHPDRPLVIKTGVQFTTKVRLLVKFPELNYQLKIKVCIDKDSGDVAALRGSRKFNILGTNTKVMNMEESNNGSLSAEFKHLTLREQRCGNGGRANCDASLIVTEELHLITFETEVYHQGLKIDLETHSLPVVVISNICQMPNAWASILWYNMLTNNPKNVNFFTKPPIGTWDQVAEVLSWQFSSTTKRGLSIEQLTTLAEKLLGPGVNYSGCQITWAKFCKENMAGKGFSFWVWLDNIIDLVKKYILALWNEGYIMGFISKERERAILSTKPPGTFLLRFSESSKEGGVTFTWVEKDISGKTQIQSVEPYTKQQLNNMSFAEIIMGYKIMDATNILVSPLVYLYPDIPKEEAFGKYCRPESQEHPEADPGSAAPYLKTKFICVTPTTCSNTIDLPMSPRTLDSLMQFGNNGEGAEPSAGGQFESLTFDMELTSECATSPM
Sequence of Transcription factor Sp1 (Homo sapiens) (P08047 whole entry, looked up): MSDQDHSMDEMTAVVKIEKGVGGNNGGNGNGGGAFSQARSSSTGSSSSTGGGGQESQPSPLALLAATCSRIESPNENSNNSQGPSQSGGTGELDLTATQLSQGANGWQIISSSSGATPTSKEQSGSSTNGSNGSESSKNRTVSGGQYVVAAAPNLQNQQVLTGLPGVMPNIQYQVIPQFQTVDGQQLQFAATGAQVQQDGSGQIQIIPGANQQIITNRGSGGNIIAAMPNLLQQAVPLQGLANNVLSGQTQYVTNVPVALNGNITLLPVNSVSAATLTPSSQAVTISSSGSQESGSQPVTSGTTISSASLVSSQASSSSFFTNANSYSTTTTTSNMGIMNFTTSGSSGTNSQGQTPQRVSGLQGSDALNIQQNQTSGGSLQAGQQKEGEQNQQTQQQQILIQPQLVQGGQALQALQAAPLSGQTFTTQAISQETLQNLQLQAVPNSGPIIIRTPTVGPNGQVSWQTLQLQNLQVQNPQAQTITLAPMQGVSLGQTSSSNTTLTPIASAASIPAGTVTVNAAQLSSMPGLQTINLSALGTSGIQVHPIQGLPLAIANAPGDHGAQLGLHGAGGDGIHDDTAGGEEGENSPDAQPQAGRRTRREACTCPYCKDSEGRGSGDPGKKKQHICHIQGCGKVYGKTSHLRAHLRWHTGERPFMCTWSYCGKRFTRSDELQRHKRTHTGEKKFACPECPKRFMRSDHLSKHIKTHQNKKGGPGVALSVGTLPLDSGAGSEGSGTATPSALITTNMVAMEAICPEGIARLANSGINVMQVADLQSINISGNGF
Sequence of Hypoxia-inducible factor 1-alpha (Homo sapiens) (Q16665 whole entry, looked up): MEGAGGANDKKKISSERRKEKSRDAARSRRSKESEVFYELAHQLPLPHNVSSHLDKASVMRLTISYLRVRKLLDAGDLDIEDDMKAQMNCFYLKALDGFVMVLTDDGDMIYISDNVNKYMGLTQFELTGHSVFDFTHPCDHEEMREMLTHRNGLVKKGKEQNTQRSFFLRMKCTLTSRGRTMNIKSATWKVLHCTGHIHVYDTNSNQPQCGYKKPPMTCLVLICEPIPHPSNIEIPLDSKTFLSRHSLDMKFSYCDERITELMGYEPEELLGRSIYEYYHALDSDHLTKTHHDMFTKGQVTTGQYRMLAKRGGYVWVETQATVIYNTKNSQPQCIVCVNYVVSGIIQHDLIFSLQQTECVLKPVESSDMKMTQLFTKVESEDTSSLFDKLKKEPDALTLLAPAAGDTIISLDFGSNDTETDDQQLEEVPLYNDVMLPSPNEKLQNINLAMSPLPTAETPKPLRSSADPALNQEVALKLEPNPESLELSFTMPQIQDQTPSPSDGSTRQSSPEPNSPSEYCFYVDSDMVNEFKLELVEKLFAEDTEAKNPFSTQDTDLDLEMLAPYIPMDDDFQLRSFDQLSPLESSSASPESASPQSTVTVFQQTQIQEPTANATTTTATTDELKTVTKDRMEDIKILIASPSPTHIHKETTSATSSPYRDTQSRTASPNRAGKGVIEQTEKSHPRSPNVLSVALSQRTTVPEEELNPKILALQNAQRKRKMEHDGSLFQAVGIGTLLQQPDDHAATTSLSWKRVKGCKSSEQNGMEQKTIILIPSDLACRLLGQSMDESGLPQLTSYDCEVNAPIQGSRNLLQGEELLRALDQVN

By AC50 is commonly meant the concentration giving half of the maximal activity seen. With `CC(C)(C)[C@@H](O)[C@@H](Cc1ccc(Cl)cc1)n1cncn1`, the AC50 in [1] was 90.9 µM (active); in test [10], 13.5 µM (active). In addition, the call in test [2], in [3], in test [4], in [5], in test [6] and in [7] was inactive. Also, the call in [8], in test [9], in [11], in test [12], in test [13] and in [14] was inactive. For the same compound, the compound was called inactive in test [15], in [16], in [17] and in [18].
Take `COC(=O)c1ccc(I)cc1S(=O)(=O)NC(=O)Nc1nc(C)nc(OC)n1`: the result in test [1], in [2], in [3], in [4], in test [5] and in test [6] was inactive. In addition, the call in [7], in test [8], in test [19], in test [9], in [12] and in [13] was inactive. In addition, the compound was classed as inactive in test [14], in test [20], in test [15], in test [16], in test [17] and in test [18]. Also, the AC50 in [10] is 50 µM (active).
On to `CCOC(=O)NCCOc1ccc(Oc2ccccc2)cc1`, for which the outcome in test [2], in test [3], in test [4], in test [6], in [9] and in test [13] was inactive. For the same compound, the compound was called inactive in [14], in test [15], in test [16], in test [17] and in test [18]. For the same compound, the concentration at half-maximal activity (AC50) in [5] was 86 µM (active); in test [7], 78.1 µM (active); in [8], 66.2 µM (active); in test [19], 50 µM (active); in test [10], 10 µM (active); in test [11] it was 8.06 µM (active). Also, the AC50 in test [12] is 13.3 µM (active).
Take `CCOC(=O)C(C)Oc1ccc(Oc2nc3ccc(Cl)cc3o2)cc1` (stereo not drawn): the compound was classed as inactive in [1], in [2], in test [3], in test [4], in test [5] and in test [6]. Moreover, the result in [7], in [8], in test [19], in test [9], in [10] and in test [11] was inactive. In addition, the compound was classed as inactive in test [13], in test [14], in test [15], in test [16], in test [17] and in [18].
